# Laboratory results from the supplement of paper PMC11732987, “Enantioselective OTUD7B fragment discovery through chemoproteomics screening and high-throughput optimisation” (Communications Chemistry, 2025).
# Unmarked numbers belong to inactive results.
# Experiments:
# Test in all cases: log2 ratio of Biotin-Ahx-Ub-VS probe labelling (fragment/DMSO); higher = less target engagement (more negative = stronger competition), active = hit call of the paper (q ≤ 0.05, log2 ratio ≤ -1)
# Conditions in all cases: compound concentration: 200 uM; treatment time: 3 h
# USP16 = USP16 (UniProt Q9Y5T5)
# Procedure, shortened: (§1)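 Labelled DUBs were enriched with NeutrAvidin, digested with LysC and trypsin, and run by diaPASEF LC-MS/MS. The labelling used Biotin-Ahx-Ub-VS at 0.5 µM final for 1 h on HEK293T lysate (495 µg per sample) previously treated in triplicate with fragment at 200 µM or vehicle for 3 h. Values are average log2 fragment/vehicle ratios by unpaired t-test on global-median-normalised Spectronaut quantities of proteins with ≥2 unique peptides.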
# USP19 = target: T1, USP19 (UniProt O94966)
# T1 sequence (whole entry): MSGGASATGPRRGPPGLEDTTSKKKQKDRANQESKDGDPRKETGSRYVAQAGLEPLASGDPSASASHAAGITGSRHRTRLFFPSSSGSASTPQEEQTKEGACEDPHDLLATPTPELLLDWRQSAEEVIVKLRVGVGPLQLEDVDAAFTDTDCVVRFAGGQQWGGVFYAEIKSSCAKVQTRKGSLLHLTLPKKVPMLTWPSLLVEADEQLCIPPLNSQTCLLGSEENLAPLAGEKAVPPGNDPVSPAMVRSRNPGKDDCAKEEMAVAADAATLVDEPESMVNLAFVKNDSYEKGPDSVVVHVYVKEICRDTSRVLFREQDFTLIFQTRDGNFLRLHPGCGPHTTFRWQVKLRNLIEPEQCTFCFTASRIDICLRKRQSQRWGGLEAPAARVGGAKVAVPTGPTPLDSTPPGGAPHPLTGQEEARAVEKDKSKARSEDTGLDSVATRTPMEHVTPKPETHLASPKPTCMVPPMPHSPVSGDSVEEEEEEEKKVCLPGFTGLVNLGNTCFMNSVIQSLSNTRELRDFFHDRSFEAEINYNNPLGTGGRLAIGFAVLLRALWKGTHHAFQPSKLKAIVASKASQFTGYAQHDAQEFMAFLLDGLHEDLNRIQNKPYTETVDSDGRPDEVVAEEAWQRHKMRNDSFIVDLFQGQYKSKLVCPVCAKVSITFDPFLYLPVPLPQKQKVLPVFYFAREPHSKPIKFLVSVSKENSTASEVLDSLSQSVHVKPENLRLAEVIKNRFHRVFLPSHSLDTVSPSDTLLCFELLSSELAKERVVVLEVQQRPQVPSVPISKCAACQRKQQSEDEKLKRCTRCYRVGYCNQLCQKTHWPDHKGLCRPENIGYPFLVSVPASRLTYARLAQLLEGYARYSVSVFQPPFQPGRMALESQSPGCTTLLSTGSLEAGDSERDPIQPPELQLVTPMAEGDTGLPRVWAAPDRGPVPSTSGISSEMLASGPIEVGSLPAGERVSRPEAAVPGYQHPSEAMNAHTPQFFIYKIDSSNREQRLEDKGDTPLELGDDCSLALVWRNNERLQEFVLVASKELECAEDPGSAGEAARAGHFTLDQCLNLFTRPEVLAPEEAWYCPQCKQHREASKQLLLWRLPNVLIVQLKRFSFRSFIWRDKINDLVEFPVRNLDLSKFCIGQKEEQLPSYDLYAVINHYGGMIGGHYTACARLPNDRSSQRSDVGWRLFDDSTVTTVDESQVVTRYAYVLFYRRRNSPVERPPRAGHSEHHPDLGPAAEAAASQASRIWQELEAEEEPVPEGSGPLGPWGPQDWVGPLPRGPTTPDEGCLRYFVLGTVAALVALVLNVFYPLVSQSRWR
# Procedure, shortened: as §1
# USP24 = USP24 (UniProt Q9UPU5)
# Procedure, shortened: as §1
# USP25 = target: T2, USP25 (UniProt Q9UHP3)
# T2 sequence (whole entry): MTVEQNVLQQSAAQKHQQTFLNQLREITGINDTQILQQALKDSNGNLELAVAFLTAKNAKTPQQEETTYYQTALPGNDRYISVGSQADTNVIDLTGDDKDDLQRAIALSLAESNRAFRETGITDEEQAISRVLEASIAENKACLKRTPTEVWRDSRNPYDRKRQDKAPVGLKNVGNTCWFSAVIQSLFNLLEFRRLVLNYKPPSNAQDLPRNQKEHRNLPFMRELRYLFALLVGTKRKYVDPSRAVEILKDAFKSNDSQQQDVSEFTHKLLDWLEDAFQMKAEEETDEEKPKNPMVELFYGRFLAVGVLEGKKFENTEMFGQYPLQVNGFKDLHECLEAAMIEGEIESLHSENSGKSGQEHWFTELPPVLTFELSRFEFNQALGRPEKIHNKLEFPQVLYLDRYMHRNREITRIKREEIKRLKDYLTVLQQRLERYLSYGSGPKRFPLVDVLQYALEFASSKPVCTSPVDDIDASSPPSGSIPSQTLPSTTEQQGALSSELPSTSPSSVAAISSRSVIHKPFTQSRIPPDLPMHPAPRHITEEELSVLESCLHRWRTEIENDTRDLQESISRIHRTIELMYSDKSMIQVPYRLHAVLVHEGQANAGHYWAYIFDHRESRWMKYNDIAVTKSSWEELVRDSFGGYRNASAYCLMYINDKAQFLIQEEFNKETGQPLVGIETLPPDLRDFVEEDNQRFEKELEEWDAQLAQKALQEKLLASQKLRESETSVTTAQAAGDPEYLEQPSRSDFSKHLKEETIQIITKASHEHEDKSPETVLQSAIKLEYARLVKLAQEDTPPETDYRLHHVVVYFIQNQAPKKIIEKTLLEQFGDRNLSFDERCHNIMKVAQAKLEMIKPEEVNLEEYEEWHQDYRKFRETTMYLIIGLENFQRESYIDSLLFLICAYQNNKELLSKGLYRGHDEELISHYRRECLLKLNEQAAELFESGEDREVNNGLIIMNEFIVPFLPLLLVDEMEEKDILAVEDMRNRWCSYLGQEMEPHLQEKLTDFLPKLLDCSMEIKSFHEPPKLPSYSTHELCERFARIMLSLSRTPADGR
# Procedure, shortened: as §1
# USP28 = target: T3, USP28 (UniProt Q96RU2)
# T3 sequence (whole entry): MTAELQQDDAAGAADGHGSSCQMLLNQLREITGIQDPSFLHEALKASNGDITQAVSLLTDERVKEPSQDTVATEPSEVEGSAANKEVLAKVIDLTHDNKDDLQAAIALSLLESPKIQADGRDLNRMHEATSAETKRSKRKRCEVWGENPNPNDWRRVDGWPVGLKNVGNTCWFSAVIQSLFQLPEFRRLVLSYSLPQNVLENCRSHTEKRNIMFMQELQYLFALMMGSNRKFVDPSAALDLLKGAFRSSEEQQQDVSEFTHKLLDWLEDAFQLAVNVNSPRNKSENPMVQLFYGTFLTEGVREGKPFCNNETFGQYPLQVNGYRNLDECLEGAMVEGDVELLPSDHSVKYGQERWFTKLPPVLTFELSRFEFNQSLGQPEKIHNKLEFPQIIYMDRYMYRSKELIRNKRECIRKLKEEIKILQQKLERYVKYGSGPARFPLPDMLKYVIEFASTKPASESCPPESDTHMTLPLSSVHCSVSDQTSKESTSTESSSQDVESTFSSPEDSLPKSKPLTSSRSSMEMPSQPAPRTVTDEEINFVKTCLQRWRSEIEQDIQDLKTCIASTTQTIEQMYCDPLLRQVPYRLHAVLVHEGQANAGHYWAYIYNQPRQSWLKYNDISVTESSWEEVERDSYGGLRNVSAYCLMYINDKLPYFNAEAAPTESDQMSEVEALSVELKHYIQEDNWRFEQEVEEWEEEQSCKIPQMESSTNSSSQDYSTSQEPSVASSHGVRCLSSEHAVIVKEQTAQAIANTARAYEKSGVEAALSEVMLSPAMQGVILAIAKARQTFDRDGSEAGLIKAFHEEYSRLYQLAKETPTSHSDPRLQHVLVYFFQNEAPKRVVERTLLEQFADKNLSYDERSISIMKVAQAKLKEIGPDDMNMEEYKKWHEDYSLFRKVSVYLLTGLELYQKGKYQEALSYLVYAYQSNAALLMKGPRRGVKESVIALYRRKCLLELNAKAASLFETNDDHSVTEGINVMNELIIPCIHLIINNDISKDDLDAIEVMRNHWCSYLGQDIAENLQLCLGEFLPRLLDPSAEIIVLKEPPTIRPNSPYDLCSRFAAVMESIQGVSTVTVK
# Procedure, shortened: as §1
# Chain of USP16 (Q9Y5T5 whole entry, looked up, the tested form may be a part): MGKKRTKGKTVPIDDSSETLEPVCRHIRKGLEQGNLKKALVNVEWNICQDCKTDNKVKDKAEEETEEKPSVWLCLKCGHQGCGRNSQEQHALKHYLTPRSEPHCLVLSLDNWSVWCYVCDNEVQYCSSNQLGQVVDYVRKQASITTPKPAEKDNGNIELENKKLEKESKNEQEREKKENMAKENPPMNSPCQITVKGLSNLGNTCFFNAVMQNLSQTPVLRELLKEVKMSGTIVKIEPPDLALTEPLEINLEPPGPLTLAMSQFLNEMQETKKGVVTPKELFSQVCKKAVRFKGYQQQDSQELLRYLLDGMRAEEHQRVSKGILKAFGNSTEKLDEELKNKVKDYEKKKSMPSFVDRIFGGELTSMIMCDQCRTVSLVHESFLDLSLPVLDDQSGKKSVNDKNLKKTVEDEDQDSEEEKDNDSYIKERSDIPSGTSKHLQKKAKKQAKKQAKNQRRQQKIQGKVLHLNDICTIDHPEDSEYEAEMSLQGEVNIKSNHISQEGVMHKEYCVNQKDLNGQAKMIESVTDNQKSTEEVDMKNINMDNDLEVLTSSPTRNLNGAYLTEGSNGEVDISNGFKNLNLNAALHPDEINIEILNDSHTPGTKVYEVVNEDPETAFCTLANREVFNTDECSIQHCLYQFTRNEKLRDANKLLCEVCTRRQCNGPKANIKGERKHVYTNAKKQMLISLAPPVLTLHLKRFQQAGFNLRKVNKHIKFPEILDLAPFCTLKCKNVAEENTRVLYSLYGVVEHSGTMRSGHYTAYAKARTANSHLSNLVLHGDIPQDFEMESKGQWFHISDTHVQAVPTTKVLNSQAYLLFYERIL
# Chain of USP24 (Q9UPU5 whole entry): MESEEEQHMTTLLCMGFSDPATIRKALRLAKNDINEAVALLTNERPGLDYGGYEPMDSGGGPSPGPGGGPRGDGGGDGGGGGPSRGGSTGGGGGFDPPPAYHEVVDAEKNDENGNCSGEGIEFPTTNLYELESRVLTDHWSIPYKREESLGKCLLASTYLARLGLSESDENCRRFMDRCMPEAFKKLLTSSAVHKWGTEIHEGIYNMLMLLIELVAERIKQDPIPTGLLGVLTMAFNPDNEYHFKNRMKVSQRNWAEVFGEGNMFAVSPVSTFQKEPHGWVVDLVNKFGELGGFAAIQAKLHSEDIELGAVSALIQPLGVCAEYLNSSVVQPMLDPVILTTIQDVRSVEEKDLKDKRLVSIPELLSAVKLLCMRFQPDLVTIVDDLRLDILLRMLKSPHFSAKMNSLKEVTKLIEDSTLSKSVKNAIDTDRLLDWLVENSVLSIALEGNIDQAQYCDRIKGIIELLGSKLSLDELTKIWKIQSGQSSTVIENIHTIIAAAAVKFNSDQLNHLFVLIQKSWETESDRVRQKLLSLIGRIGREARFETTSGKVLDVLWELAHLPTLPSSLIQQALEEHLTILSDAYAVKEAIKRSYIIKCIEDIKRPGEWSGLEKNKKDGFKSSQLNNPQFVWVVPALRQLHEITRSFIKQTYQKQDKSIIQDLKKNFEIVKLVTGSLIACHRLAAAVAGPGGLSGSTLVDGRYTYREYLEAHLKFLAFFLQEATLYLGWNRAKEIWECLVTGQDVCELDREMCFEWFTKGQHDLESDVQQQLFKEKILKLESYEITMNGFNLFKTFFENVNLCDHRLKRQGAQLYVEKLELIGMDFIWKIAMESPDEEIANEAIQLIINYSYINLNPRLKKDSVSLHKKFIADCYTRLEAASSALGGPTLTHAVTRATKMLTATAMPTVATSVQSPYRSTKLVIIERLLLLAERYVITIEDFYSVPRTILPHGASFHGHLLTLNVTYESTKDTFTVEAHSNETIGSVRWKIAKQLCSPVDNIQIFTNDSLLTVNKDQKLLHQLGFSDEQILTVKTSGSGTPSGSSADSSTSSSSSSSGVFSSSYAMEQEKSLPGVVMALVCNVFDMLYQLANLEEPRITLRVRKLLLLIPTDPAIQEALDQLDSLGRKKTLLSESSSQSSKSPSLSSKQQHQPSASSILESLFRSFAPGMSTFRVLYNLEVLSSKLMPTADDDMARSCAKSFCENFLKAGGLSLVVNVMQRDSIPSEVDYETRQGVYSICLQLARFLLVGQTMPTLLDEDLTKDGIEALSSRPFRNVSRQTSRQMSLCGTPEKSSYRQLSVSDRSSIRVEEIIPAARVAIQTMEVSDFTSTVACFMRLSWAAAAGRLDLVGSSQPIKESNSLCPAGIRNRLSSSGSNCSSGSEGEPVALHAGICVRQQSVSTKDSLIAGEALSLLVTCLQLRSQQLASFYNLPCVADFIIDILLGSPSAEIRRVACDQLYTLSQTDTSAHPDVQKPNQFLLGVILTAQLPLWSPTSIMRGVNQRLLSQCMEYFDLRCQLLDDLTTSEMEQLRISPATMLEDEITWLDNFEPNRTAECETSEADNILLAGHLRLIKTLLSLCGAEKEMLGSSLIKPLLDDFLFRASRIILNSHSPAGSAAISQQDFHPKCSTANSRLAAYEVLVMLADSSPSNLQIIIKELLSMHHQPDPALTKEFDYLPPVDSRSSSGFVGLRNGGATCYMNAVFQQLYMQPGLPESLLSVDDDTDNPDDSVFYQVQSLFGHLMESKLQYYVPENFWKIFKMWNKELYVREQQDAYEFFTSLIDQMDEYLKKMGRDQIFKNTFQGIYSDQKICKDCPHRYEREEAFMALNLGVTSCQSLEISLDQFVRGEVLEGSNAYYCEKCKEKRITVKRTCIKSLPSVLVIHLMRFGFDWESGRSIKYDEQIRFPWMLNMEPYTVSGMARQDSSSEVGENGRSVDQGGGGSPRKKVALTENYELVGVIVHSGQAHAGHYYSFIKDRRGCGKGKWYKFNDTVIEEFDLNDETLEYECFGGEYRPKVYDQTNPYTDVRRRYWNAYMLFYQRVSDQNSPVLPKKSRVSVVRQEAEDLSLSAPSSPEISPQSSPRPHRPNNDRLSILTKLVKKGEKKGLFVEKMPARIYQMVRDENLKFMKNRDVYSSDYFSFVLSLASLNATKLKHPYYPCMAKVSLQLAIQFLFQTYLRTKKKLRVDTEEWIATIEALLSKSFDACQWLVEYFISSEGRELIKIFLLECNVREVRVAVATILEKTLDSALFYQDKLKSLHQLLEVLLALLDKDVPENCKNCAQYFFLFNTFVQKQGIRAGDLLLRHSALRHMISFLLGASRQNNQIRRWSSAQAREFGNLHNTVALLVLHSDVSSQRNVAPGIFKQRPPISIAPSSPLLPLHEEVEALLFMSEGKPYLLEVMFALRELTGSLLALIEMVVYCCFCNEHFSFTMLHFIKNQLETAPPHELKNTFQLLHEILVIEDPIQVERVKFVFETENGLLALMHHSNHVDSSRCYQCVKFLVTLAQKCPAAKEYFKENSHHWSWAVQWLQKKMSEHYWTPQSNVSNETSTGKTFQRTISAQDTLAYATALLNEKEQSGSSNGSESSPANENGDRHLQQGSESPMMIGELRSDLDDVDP
smiles,measurement,setting,value
O=C(CCl)Nc1ccc(Cl)c(F)c1,log2 ratio of Biotin-Ahx-Ub-VS probe labelling,USP16,0.323
same,log2 ratio of Biotin-Ahx-Ub-VS probe labelling,USP19,-0.486
same,log2 ratio of Biotin-Ahx-Ub-VS probe labelling,USP24,-1.66 (active)
same,log2 ratio of Biotin-Ahx-Ub-VS probe labelling,USP25,-1.62 (active)
same,log2 ratio of Biotin-Ahx-Ub-VS probe labelling,USP28,-1.53 (active)
